Compound activity deposited in PubChem BioAssay by several laboratories.
NR1D1 modulator = modulators of human Rev-erb alpha DNA binding | P20393 | activity, % at 10 µM | Rev-erbα–FITC-DNA binding, fluorescence polarization, 90 min | 0.79% of 370,000 active;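 active means activity above about 14%, limit read from the data; passing the limit was not always enough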;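 further: 0% = DMSO wells with 35 nM protein and 100% = DMSO wells with 750 nM protein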
Target sequence (P20393 whole entry, looked up): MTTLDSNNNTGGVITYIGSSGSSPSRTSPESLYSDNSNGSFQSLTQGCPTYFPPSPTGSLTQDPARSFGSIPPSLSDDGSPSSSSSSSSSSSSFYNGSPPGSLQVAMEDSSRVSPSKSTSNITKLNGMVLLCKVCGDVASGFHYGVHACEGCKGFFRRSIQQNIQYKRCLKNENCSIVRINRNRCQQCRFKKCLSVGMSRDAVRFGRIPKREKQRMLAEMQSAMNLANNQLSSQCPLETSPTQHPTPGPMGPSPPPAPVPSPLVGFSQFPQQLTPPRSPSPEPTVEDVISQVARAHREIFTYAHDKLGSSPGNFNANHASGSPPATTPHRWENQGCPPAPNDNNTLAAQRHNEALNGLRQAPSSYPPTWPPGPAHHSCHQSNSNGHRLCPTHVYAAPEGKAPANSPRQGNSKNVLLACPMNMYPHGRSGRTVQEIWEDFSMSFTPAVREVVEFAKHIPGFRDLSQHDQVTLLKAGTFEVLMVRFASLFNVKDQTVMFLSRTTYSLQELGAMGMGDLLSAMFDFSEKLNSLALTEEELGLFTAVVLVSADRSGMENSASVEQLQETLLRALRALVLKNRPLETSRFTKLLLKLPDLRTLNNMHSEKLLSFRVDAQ
EP2 modulator = modulators of human EP2 prostaglandin E2 receptor; 0.83% of 260,000 active; induction, % at 25 µM; P43116; AID 940; EP2-expressing cells, cAMP HTRF FRET, PGE2 co-stimulation;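 active means compounds whose cAMP rise, as percent of the full-agonist control response, exceeds 60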;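 further: rat C6 glioma line stably carrying human EP2 under a CMV promoter; the protocol text gives 20 µM as final concentration; 100% = response of wells given 1 µM PGE2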
SKN-1 block = inhibitors of C. elegans SKN-1; C. elegans VP596 Pgst-4::GFP/RFP ratio, acrylamide-induced, 24 h; inhibition, % at 21.8 µM; 0.49% of 360,000 active;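 active means interference check ratio from 0.5 to 1.5 plus GFP to RFP signal ratio inhibition reaching or exceeding a fixed threshold, cut at about 30% in these data, passing the limit was not always enough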
PG9 Ab binder = PG9 antibody binding by small molecule. TR-FRET gp120-PG9 antibody binding. inhibition, % at 6.7 µM. 0.43% of 360,000 active; in the data active means inhibition above about 8.5%
PGE2 EP2 inh = EP2 receptor (human) inhibition; C6 glioma cells expressing human EP2, cAMP TR-FRET; cells stimulated with saturating PGE2; AID 1422; 0.52% of 260,000 active; inhibition, % at 25 µM; P43116;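 active means percent inhibition above 40 after rounding to a whole number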;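 further: rat C6 glioma host cells with rolipram phosphodiesterase inhibitor present; the protocol text gives 20 µM as final concentration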
RAM network inh = inhibitors of the yeast RAM network; inhibition, % at 50 µM; AID 868; S. cerevisiae dse1pr::URA3 reporter, 5-FOA growth OD615, 2 d; analog-sensitive cbk1-as2 kinase mutant strain; 1.8% of 190,000 active;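 active means inhibition above a set limit, 3 SD over mean compound inhibition, cut at about 8.4% in these data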;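 further: 0% = DMSO-only wells with no growth and 100% = 10 µM 1-NA-PP1 full growth; inhibition rescues growth on 5-FOA so higher OD means more RAM inhibition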
Rev-erbA confirm = Rev-erb alpha (human) modulation, hit confirmation. shares compounds with NR1D1 modulator. Rev-erb alpha FITC-DNA binding, fluorescence polarization, 90 min. activation, % at 25 µM. 61% of 3,000 active;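 active means activation at or above a set limit, or at least 3 SD above the negative control mean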;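 further: 0% = 35 nM protein with DMSO and 100% = 750 nM protein high control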
RORg counter = RORgamma DNA-binding activity, dose-response counter-screen; shares compounds with NR1D1 modulator; purified RORgamma protein-FITC-DNA binding, fluorescence polarization; IC50, µM; 8% of 910 active;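 active means Compounds whose fitted half-maximal concentration for disrupting protein-DNA binding is below 10 micromolar; the record names Rev-erb in its text, so the target is in doubt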
An asterisk follows results filed as active; i = inactive; x = no result given. A selection: hits, their analogues and other compounds. The true share with any hit is near 2.9%.

SMILES	NR1D1 modulator	EP2 modulator	SKN-1 block	PG9 Ab binder	PGE2 EP2 inh	RAM network inh	Rev-erbA confirm	others
Cc1ccc(Cc2c(-c3ccccc3)nc3c(C)cc(Br)cn23)cc1	9.9	x	6.4	3.8	x	x	x
Fc1ccc(-[n+]2nc(Nc3ccccc3)sc2-c2ccc(OCc3ccccc3)cc2)cc1	156.2*	x	15.8	-0.7	x	x	11.0
Cc1cccc(C)c1NC(=O)C1C(c2ccc3c(c2)OCO3)=Nc2ccccc2N1C(=O)c1cccc2ccccc12 (stereo not drawn)	29.1*	x	8.6	-1.6	x	x	17.5*
COc1ccc(CNC(=O)CN(C)Cc2ccc(C(C)(C)C)cc2)cc1	25.4*	x	15.0	-1.3	x	x	-2.9
Cc1ccc(-n2c(O)c(/C=N/n3cnnc3)c3ccccc3c2=O)cc1	4.6	-8.4	-7.5	0.2	20.5	-0.7	x
COc1ccc(C2=Nc3ccccc3N(C(=O)c3ccc4c(c3)OCO4)C2C(=O)Nc2c(C)cccc2C)cc1 (stereo not drawn)	-3.9	x	1.0	-2.3	x	x	x
COc1ccc(OC)c(C(c2nnnn2C(C)(C)C)N2CCN(c3ccccc3F)CC2)c1 (stereo not drawn)	x	1.0	x	x	7.0	x	x
COC(=O)c1c(NC(=S)NNS(=O)(=O)c2ccc(OC)cc2OC)sc2c1CCCCCC2	31.9*	x	-17.5	0.8	x	x	11.7
Cc1ccc(NC(=S)N(Cc2ccco2)C(C)c2cccs2)c(Cl)c1 (stereo not drawn)	-2.9	35.9	-4.1	0.1	4.0	6.3	x
O=C(Nc1ccc(Oc2ccccc2)cc1)c1csc(COCCO)n1	15.5*	x	-3.8	-1.6	x	x	1.4
Cc1cccc2cc(C(c3nnnn3Cc3ccccc3)N3CCC(O)CC3)c(=O)[nH]c12 (stereo not drawn)	x	-31.7	x	x	9.2	x	x
Cc1occc1C(=O)N/N=C/c1c(O)ccc2ccccc12	24.6*	x	11.1	0.6	x	x	25.5*
O=C(Nc1ccncc1)c1sc2ccccc2c1Cl	1.4	-82.1	1.4	1.2	6.1	2.1	x
CC(=O)c1cccc(S(=O)(=O)N2CCN(c3nc4cc(C)cc(C)c4cc3C#N)CC2)c1	174.3*	0.7	11.1	-0.5	x	3.5	137.4*
COc1ccc(NC(=O)/C(C#N)=C\c2ccc(N3CCOCC3)o2)cc1	65.3*	-41.4	4.3	-20.3	12.8	2.8	40.5*	RORg counter=i
CCC(=O)N1CCN(c2nnc(-c3ccccc3)c3ccccc23)CC1	-5.9	x	26.0	-2.0	x	x	x
COC(=O)c1cc(-c2cc3ccccc3s2)c(=O)n2c1CCC2	57.5*	x	x	x	x	x	39.9*	RORg counter=>40
CCNC(=O)Cc1c(OC)ccc2cc(Br)ccc12	-3.0	12.8	1.7	6.7	11.2	-0.4	x
CC(=O)O[C@@](C)(CCC=C(C)C)C1CC=C(C)CC1 (stereo partly drawn)	x	20.9	x	x	7.5	x	x
Cc1ccc(-c2nnc(N3CCN(C(=O)CN4C(=O)c5ccccc5C4=O)CC3)c3ccccc23)cc1	25.1*	x	-12.1	-0.3	13.6	x	7.3
Cc1cccc2cc(CN(CCCO)C(c3nnnn3C(C)(C)C)C(C)C)c(=O)[nH]c12 (stereo not drawn)	x	-12.8	x	x	14.8	x	x
CCOCCCNC(=O)c1cc(-c2ccc(Br)s2)nc2ccccc12	21.5*	x	11.3	-28.8	x	x	-15.4
CC[C@H](C)[C@@H](NC(=O)O[C@@H]1C(=O)c2cc(OC)ccc2O[C@H]1c1ccc(OC)c(Br)c1)C(=O)OC	x	33.2	14.6	x	7.3	3.0	x
Cc1ccc(-c2nn(-c3ccccc3)cc2/C=N/n2c(-c3cccs3)n[nH]c2=S)cc1	3.3	59.8	-9.0	1.2	5.6	x	x
CCOC(=O)c1ccc(NC(=O)c2n[nH]c(=O)c3ccccc23)cc1	21.0	-0.8	2.5	-2.0	8.3	3.3	x
SMILES	NR1D1 modulator	EP2 modulator	SKN-1 block	PG9 Ab binder	PGE2 EP2 inh	RAM network inh	Rev-erbA confirm	others
CC1(C)Cc2c(c(N3CCOCC3)nc3sc4c(NN)ncnc4c23)CS1	28.1*	17.9	14.5	-1.6	7.5	5.0	33.7*	RORg counter=>40
COc1ccc(NC(=O)N(Cc2ccccc2OC)Cc2cc3c(C)ccc(C)c3[nH]c2=O)cc1	x	-2.1	x	x	16.5	x	x
CCOC(=O)c1cnc(SCC(=O)Nc2ccc(OC)cc2)nc1N	x	-61.5	x	x	5.6	x	x
CSc1ncccc1C(=O)OCC(=O)c1ccc2c(c1)NC(=O)CO2	40.4*	-11.4	1.4	1.2	11.9	x	18.0
CCOC(=O)/C(=C\C=C1/Sc2cc(OCC)c(OCC)cc2N1CC)C(C)=O	111.8*	19.8	5.3	-13.5	9.8	0.6	42.4*	RORg counter=>40
O=C(CSc1nnc2scc(-c3ccccc3)n12)Nc1nsc(-c2ccc(Cl)cc2)n1	30.8*	x	12.9	0.4	17.0	x	17.0
COc1ccc(-c2c(C)nc(N)nc2-c2ccc(OCc3ccc(C)cc3)cc2O)cc1OC	123.5*	13.6	9.2	-1.9	9.1	3.2	84.8*	RORg counter=>40
CCOC(=O)N1CCC(NC(=O)c2cc(C)c3c(C)nn(-c4ccccc4)c3n2)CC1	18.8*	33.5	13.2	-1.3	11.0	2.5	-12.6
CCOc1cc(C=O)c(Br)cc1OC1CCCC1	21.7*	59.4	-1.5	2.8	10.6	-1.6	11.5
COc1ncnc2c1oc1nc(C(C)C)c3c(c12)CC(C)(C)OC3	5.2	32.5	-37.1	-0.3	4.8	2.8	x
Cc1ccc(-c2nc3c(C)cc(Br)cn3c2Cc2cccc(F)c2)cc1	20.5*	x	16.8	4.2	x	x	19.8*
Cn1c(SCc2ccccc2)nc2sc3c(c2c1=O)CCCC3	x	16.8	x	x	17.4	x	x
COc1ccc(-n2c(SCC(=O)C(C)(C)C)nc3ccsc3c2=O)cc1	20.8*	8.6	-8.7	3.2	7.7	6.3	19.9*
O=C(CCN1c2ccccc2Sc2ccccc21)Oc1ccccc1	-1.1	42.5	9.0	0.8	9.9	7.7	x
COC(=O)C1=C(C)NC2=C(C(=O)CC(c3ccc(OC)c(OC)c3)C2)C1c1cccs1 (stereo not drawn)	x	-28.2	x	x	8.5	x	x
Cc1ccc(C(=O)CSc2ncnc3sc4c(c23)CCC(C)C4)cc1 (stereo not drawn)	68.4*	32.6	-1.9	-0.7	7.3	8.6*	24.1*
COc1ccc(CCNc2nc3ccccc3n3nnnc23)cc1OC	30.3*	-5.6	0.8	-0.3	15.2	2.1	22.2*
Clc1ccc(-c2cn3ccccc3n2)cc1	2.9	x	15.6	-0.4	x	x	x
COc1ccc(-c2oc(=O)c3cc(OC)c(OC)cc3c2C#CCCCO)cc1	12.9	x	11.8	-0.7	x	x	x
O=c1c2ccccc2c(C=NCc2ccccn2)c(O)n1-c1ccccc1	69.2*	2.8	1.2	1.1	7.1	6.8	19.8*
COc1cc(OC)cc(-n2nnnc2SCC(=O)N2c3ccccc3CCc3ccccc32)c1	x	28.4	x	x	9.1	x	x
CCOc1cc(/C=C2/C(=O)ON=C2C)ccc1OCc1ccccc1F	-0.9	-24.9	1.3	-0.2	16.3	7.1	x
CCOC(=O)c1c(NC(=O)CSc2nnc(-c3ccco3)o2)sc(C(C)=O)c1C	3.2	16.8	-19.8	-0.8	15.3	1.5	x
COc1ccc2[nH]cc(/C=C/c3cc[n+](C)cc3)c2c1	69.4*	x	-1.9	-22.9	x	x	58.1*	RORg counter=>40
